Calb FLC: C. albicans growth modulation with fluconazole; C. albicans CaCi-2 (fluconazole-resistant clinical isolate) + fluconazole, Alamar Blue growth, 48 h; growth inhibition, % (no concentration beside the values); hit rate 0.57% among 300,000; AID 1979;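 active means growth inhibition above about 58% in most replicates, limit read from the data, passing the limit was not always enough; inconclusive means exactly half the replicates above a set limit; inactive means most replicates below a set limit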;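 further: all wells also contain fluconazole at 8 µg/ml as a sub-toxic cotreatment; 0% = median of DMSO wells and 100% = median of geldanamycin control wells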
MPTP inh: blocks calcium-induced mitochondrial swelling. inhibition, % at 10 µM. hit rate 1.4% among 360,000. isolated mouse mitochondria, Ca2+ swelling absorbance, 30 min;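 active means inhibition of 50% or more, scaled per plate between neutral and stimulator controls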;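 further: 0% = DMSO wells given calcium and 100% = 1 mM EGTA wells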
Mdm2-MdmX inh: inhibitors of human Mdm2/MdmX interaction | hit rate 3% among 330,000 | SaOS-2 split-luciferase Mdm2/MdmX complementation, luminescence | AID 485346 | inhibition, % at 8 µM;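 active means inhibition of at least 50% at 8 µM in the primary screen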
Target sequence (O15151 whole entry, looked up): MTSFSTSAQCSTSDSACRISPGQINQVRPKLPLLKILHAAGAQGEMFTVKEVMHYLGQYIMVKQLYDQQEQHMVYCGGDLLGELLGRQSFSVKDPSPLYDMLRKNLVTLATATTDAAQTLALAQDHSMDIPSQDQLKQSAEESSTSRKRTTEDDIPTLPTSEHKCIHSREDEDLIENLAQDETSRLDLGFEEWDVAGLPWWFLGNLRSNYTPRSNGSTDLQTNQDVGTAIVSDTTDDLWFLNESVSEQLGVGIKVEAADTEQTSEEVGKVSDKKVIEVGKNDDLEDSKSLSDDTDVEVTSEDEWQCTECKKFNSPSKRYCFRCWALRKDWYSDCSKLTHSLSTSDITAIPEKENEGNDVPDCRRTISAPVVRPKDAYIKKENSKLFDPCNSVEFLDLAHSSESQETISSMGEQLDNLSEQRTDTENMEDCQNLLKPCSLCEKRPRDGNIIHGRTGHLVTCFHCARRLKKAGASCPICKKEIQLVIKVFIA
Target sequence (Q00987 whole entry, looked up): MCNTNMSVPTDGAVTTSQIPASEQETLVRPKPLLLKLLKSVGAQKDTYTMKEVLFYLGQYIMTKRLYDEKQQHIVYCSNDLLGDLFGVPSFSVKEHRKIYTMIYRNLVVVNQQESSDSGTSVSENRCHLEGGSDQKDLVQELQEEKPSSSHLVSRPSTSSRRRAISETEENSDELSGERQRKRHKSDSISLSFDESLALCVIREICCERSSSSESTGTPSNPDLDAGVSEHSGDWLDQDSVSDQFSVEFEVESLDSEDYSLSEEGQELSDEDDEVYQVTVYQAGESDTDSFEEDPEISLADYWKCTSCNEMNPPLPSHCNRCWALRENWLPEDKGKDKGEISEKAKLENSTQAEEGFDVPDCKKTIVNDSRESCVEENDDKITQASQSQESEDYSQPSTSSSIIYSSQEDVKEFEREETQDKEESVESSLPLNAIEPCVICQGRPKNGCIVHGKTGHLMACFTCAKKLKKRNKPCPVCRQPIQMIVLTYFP
Beta apoptosis: beta cell apoptosis inhibition. hit rate 0.8% among 300,000. INS-1E cytokine-induced death, ATP luminescence, 48 h; percent of positive-control rescue, neutral wells zero. AID 435005. protection from apoptosis, % (test concentration not listed);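 active means Every replicate reaches about 75%, or at least half do and their mean reaches it too, limit read from the data; inconclusive means At least half of replicates reach the limit but their mean does not; inactive means Under half of replicates reach the limit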;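 further: 0% = cytokine-treated negative control wells and 100% = positive control rescue; higher means more ATP so stronger rescue from cytokine killing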
SKKanGAS inh: blocks kanamycin growth of S. pyogenes SKKanGAS strain | AID 1662 | hit rate 1.3% among 300,000 | BacTiter-Glo, 6 h | inhibition, % at 7.5 µM;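 active means mean replicate score, as percent of positive control median, at least 50; inconclusive means mean below 50 but one replicate at or above 50; inactive means mean and every replicate below 50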;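 further: strain carries kanamycin resistance gene driven by streptokinase promoter and grows in 40 µg/ml kanamycin; loss of luminescence reflects streptokinase promoter inhibition or plain growth inhibition; 0% = median of DMSO wells and 100% = positive control at its reference dose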
CSC inhib: blocks cancer stem cells | cancer stem cell-like cells viability, luminescence | inhibition, % at 7.5 µM | hit rate 1.1% among 300,000; in the data active means inhibition above about 75%; inconclusive means no clear call, values can overlap the other calls; tested in HMLE shEcad cells
Mdm2 MdmX conf: confirmation of human Mdm2/MdmX interaction inhibitors; shares compounds with Mdm2-MdmX inh; Mdm2-MdmX binding, luminescent assay; inhibition, % at 8 µM; hit rate 55% among 10,000; in the data active means inhibition above about 40%
FLuc counter: inhibits full-length luciferase, flagging false Mdm2/MdmX hits; inhibition, % at 8 µM; hit rate 77% among 6,200; shares compounds with Mdm2-MdmX inh; SaOS-2 full-length luciferase counterscreen, luminescence;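 active means mean inhibition at 8 µM reaching about 37%, which flags the compound as non-specific, limit read from the data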;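 further: p53-null SaOS-2 cells with luciferase driven by a doxycycline-inducible promoter; compound on cells about two nights before reading with doxycycline added after day one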
Numbers without * were called inactive; ? = inconclusive; . = no result shown. Only some compounds are listed: those with a hit (about 5.4% of all), similar ones and a draw of the others.

SMILES	Calb FLC	MPTP inh	Mdm2-MdmX inh	Beta apoptosis	SKKanGAS inh	CSC inhib	Mdm2 MdmX conf	FLuc counter
CCN1CCN(Cc2ccc(NC(=O)c3cc(NC(=O)N4CCNC4=O)cc(OC)c3)cc2C(F)(F)F)CC1	5.4	-2.4	76.0*	-4.9	3.4	-8.3	49.6*	68.1*
O=C(NNC(=O)c1cc(-c2ccc(Cl)cc2Cl)nc2ccccc12)Nc1ccccc1	8.1	2.7	63.9*	7.1	73.7*	-10.8	37.5	.
O=C1OCCC1Sc1nnc(-c2ccc(Cl)cc2Cl)o1 (stereo unspecified)	0.8	1.3	77.4*	2.8	-17.4	-3.8	62.1*	48.9*
COC(=O)c1ccc(NC(=S)NCCc2ccc(OC)cc2)cc1	30.3	7.9	11.3	1.0	-0.4	-2.4	.	.
CN(C)c1cccc(NC(=O)Cc2ccc(F)cc2)c1	0.6	1.7	17.6	9.4	2.5	23.5	.	.
C=CC1CN(C(=O)OCC(Cl)(Cl)Cl)C2CC3c4ccc(OC)cc4NC3C3CC1C2CO3 (stereo unspecified)	-5.8	1.6	56.9*	4.6	28.6	33.5	-4.6	.
CCCCC1(C)Nc2ccccc2-c2nc3ccccc3n21 (stereo unspecified)	-17.4	0.3	20.7	1.1	1.0	0.5	.	.
COC1CCCN(Cc2cn(C)nc2-c2ccc(Oc3ccccc3)cc2)C1 (stereo unspecified)	-4.6	0.4	5.5	-1.2	2.1	-6.3	.	.
COc1ccc(NC(=O)Nc2nnc(CC(=O)NCc3ccccc3)s2)cc1	?	1.4	27.2	-2.3	-3.3	6.9	.	.
COC(=O)c1ccc(C(=O)NC2CCCc3c2cnn3-c2ccc(C)c(C)c2)cc1 (stereo unspecified)	-2.4	0.6	59.9*	12.3	10.8	-22.6	72.3*	59.1*
O=C(CSc1nnnn1-c1cccc(Cl)c1)Nc1ccc2c(c1)CCC2	-2.7	.	71.2*	6.1	2.0	2.5	36.8	59.9*
CCOCCCNC(=O)c1ccc2c(c1)N=C(CC)c1cc(Br)ccc1S2	-6.1	8.1	66.1*	29.7	14.1	69.2	59.5*	113.0*
Cc1ccc([N+](=O)[O-])cc1NC(=O)CN(C(=O)c1ccc(Cl)cc1)C1CCCCC1	16.4	14.1	14.8	5.7	9.7	-17.0	.	.
Cc1ccc(N/N=C2\CC(=O)c3ccccc32)cc1Cl	-3.3	.	57.9*	31.2	24.6	76.8*	6.1	.
O=C1CC(c2ccc3c(c2)OCO3)Sc2nc3ccccc3n21 (stereo unspecified)	-6.1	-1.1	54.2*	0.9	0.7	14.9	67.0*	169.3*
COC(=O)[C@@H]1CC[C@H](C)[C@@H](c2ccc(C)cc2)N1C(=O)c1ccc(/C=N/O[C@@H](C)c2cn([C@H](CO)Cc3ccccc3)nn2)cc1	26.1	.	87.7*	4.4	24.6	32.4	65.7*	50.7*
COc1ccccc1Nc1nc(N)nc(CN2CCN(Cc3ccccc3)CC2)n1	-18.2	0.1	9.2	1.7	-18.2	0.6	.	.
CCOC(=O)Cc1csc(NC(=O)CSc2nnc(-n3nc(C)cc3C)c3ccccc23)n1	-21.9	-1.3	-3.9	-9.7	-0.8	3.9	.	.
CCOc1ccc2c(c1)C(=NNC(=O)c1ccncc1)c1cc(OCC)ccc1-2	2.8	6.3	66.2*	64.9	65.0*	51.6	52.1*	55.4*
CCN1C(=O)[C@@H]2[C@@H](c3ccc(-c4ccc(Cl)c(Cl)c4)c(OC)c3)N3CCC[C@@]3(C(=O)OC)[C@@H]2C1=O	.	-0.2	67.3*	-1.5	.	26.6	23.1	.
Cc1cccc(OCCN2CSC(=S)N(C)C2)c1	-1.2	2.2	36.2	1.1	-0.2	58.1	.	.
Cc1cc(C)c2nc(N(CCCN(C)C)C(=O)c3ccc4c(c3)CCCC4)sc2c1	10.4	.	76.6*	.	5.8	-0.6	34.1	.
CCc1cccc2c1Sc1ccccc1CC2N1CCNCC1 (stereo unspecified)	-28.5	-1.0	71.2*	.	8.5	79.0*	24.0	.
O=c1ccc(Cl)nn1-c1ccccc1	18.4	1.3	13.0	0.7	-7.0	-3.7	.	.
O=C(CCl)NCc1c(Cl)cccc1-n1cccc1	-7.9	-1.4	56.0*	10.1	-1.2	-7.7	40.9*	35.6
SMILES	Calb FLC	MPTP inh	Mdm2-MdmX inh	Beta apoptosis	SKKanGAS inh	CSC inhib	Mdm2 MdmX conf	FLuc counter
O=C(COC(=O)C1CCN(c2ccc(C(F)(F)F)cn2)CC1)Nc1ccc(Cl)cn1	0.8	0.9	-10.2	1.8	17.4	-24.9	.	.
Cc1ccc(NC(=O)NC(=S)NC(=O)c2ccccc2)cc1	27.5	6.0	2.4	7.9	-4.8	-11.6	.	.
CCOc1ncccc1C(=O)Nc1ccc(C(=O)Nc2ccc(OC)cc2)cc1	.	1.5	71.9*	4.0	.	.	22.4	.
CC[C@]1(C(=O)OC)[C@H]2C(=O)N(Cc3ccccc3)C(=O)[C@H]2[C@H]2CN=C(SCc3ccc(C)cc3)N21	.	-1.3	92.7*	.	.	.	87.7*	48.7*
O=C(N/N=C/c1sc(N2CCOCC2)nc1-c1ccccc1)c1cccc(S(=O)(=O)N2CCCC2)c1	87.9*	-0.2	79.2*	106.9*	9.1	26.4	71.8*	40.9*
Cc1ccc(C(=O)N/C(=C\c2ccc(-c3cccc([N+](=O)[O-])c3)o2)C(=O)NCCCN2CCOCC2)cc1	6.3	-2.2	50.7*	9.7	2.3	12.9	14.3	.
CN(c1cccc(NC(=O)CN2C(=O)c3ccccc3S2(=O)=O)c1)S(C)(=O)=O	-3.5	-2.0	51.1*	-3.1	-10.4	-17.2	38.6	81.9*
Fc1ccc(CSc2ncnc3scc(-c4ccccc4)c23)cc1	-51.5	2.5	11.4	-13.1	21.6	26.4	.	.
CCc1ccc(-c2cc(C(F)(F)F)n3nc(C(=O)Nc4cnn(Cc5ccc(C)cc5)c4)cc3n2)s1	4.4	1.2	51.1*	76.4*	-1.7	47.8	12.8	.
Fc1ccccc1COc1cccc(/C=N/n2cnnc2)c1	20.8	5.2	1.4	0.8	-1.1	5.2	.	.
Cn1c(SC2=CS(=O)(=O)c3ccccc32)nc2ccccc21	91.6*	-0.3	70.3*	13.1	0.0	45.6	53.1*	3.3
Cc1c(NC(=S)NC(=O)c2sc3ccccc3c2Cl)cccc1C(=O)O	23.4	-1.5	-30.0	-3.2	16.0	-6.1	.	.
COc1ccc(OC)c(S(=O)(=O)N2CCC(C(=O)NCc3ccc4c(c3)OCO4)CC2)c1	1.4	1.1	1.9	-1.8	-2.6	-5.9	.	.
CN(C)c1cccc(NC(=O)C2(C)Cc3c(-c4cccnc4)ccnc3O2)c1 (stereo unspecified)	.	0.9	.	.	.	.	.	.
CN(C)S(=O)(=O)c1ccc(NC(=O)CSc2ncnc3ccccc23)cc1	-2.0	1.2	31.1	-3.5	-0.9	0.2	.	.
COc1cccc(CNC(=O)CCNS(=O)(=O)c2cccs2)c1	-8.6	1.1	7.8	2.4	11.0	-4.6	.	.
NCC(=O)Nc1ccc(Cl)cc1C(=O)c1ccc[nH]1	0.6	0.0	63.5*	.	-5.5	.	66.3*	40.4*
COc1ccc(-c2ccc(C#N)c(SCC(=O)Nc3sc4c(c3C#N)CCC4)n2)cc1OC	0.6	1.1	97.3*	58.3	1.6	53.0	62.8*	102.1*
COC(=O)[C@@H](CC(C)C)NS(=O)(=O)N(Cc1ccccc1)[C@@H](CC(C)C)C(=O)OC	.	-2.3	22.8	2.4	.	8.8	.	.
CCCCn1c(N)c(N(CCOC)C(=O)COC(=O)CCOc2ccccc2)c(=O)[nH]c1=O	-1.0	-0.6	-2.4	.	-12.9	-2.9	.	.
